# Compound activity deposited in PubChem BioAssay by National Center for Advancing Translational Sciences (NCATS).
# PLK1 PBD inh: inhibitors of human PLK1 polo-box domain binding; P53350; Plk1 PBD binding of FITC phosphopeptide, fluorescence polarization; AID 720504; 360,000 compounds, 2.8% hits; Potency, µM, for the others: max response, negative = inhibition, most hits filed as inhibitors; further: series mostly up to about 57 µM; on the % scale 0 is the no-effect control and ±100 the full control effect; nearly all actives have a fitted effect of over 65% in size
# BAZ2B inh: BAZ2B (human) inhibition. Potency, µM (series often up to 114 µM), inactives show top-dose activity change, negative = inhibition, usual class: inhibitors. AlphaScreen BAZ2B-H3K14Ac peptide displacement. 360,000 compounds, 4.4% hits. Q9UIF8; further: on the % scale 0 is the no-effect control and ±100 the full control effect; nearly all actives have a fitted effect of over 60% in size
#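 Multi-concentration screen (max 110 uM) measuring displacement of acetylated histone H3 peptide from BAZ2B by AlphaScreen, using 50 nM protein, 50 nM peptide and 10 ug/mL streptavidin donor plus Ni-chelate acceptor beads.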
# HP1b binding inh: inhibitors of HP1-beta chromodomain binding to methylated histone tails; Potency, µM (top dose mostly 114 µM), for inactives: at the top dose activity change, negative = inhibition, actives largely listed as inhibitors; P83916; 390,000 compounds, 0.56% hits; AlphaScreen HP1-beta / biotin-H3K9me3 peptide binding; further: nearly all actives have a fitted effect of over 70% in size
#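 Compound inhibition of the preformed complex between 50 nM HP1-beta and 50 nM biotinylated H3K9me3 peptide was read by AlphaScreen. Buffer was PBS pH 7.4 with 0.01% Tween-20. Incubations ran 30 min at room temperature, with 10 ug/mL donor/acceptor beads.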
# ALOX12 inh: ALOX12 (human) lipoxygenase inhibition; P18054; purified 12hLO, xylenol orange hydroperoxide absorbance; Potency, µM (titrated, usually from 108 µM), for the others: at the top dose activity change, negative = inhibition, hits mostly inhibitors; 580,000 compounds, 1.1% hits; AID 1671190; further: on the % scale 0 is the no-effect control and ±100 the full control effect
#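 Purified human 12hLO at 150 nM in 25 mM Hepes, 0.01% Triton X-100, pH 7.0, preincubated 15 min at room temperature with compound. Reaction started with 40 uM arachidonic acid, 30 min at room temperature. Hydroperoxide measured by Fe-xylenol orange, 573/405 nm absorbance ratio.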
# JMJD2A Tudor: blocks the human JMJD2A Tudor domain; O75164; AlphaScreen JMJD2A-Tudor / H3K4me3 peptide binding; Potency, µM (top dose mostly 114 µM), for the others: top-dose activity change, negative = inhibition, most hits filed as inhibitors; 390,000 compounds, 4.4% hits; AID 504339; further: on the % scale 0 is the no-effect control and ±100 the full control effect; nearly all actives have a fitted effect of over 50% in size
# Target sequence (O75164 whole entry, looked up, the tested form may be a part): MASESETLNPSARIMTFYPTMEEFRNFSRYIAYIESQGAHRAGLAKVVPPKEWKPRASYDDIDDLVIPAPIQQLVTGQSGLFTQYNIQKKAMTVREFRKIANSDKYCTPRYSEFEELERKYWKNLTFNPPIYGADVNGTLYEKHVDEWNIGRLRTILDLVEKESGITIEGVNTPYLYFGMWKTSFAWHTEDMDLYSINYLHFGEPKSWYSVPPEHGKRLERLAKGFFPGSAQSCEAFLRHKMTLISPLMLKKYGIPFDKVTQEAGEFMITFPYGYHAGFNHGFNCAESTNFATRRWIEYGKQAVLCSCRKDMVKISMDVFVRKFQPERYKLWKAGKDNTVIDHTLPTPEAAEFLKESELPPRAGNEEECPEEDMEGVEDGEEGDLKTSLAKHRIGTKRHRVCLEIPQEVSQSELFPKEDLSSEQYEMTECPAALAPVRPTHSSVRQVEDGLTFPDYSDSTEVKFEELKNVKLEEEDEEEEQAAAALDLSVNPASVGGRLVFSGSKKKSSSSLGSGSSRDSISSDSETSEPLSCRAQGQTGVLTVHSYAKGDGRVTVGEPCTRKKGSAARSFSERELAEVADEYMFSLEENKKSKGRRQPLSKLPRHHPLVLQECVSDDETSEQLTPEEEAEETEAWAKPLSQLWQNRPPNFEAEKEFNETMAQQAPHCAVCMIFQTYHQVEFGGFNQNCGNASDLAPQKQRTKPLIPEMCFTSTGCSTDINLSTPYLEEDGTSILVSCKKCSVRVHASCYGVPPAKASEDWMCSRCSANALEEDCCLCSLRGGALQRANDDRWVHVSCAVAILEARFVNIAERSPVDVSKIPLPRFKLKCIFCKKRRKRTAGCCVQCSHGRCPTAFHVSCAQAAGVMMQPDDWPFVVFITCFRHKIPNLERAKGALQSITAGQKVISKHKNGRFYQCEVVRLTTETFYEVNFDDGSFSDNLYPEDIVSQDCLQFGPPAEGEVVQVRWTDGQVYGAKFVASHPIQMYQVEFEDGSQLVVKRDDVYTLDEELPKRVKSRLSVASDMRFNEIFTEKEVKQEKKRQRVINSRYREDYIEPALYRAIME
# G9a block: G9a (human) methyltransferase inhibition | Q96KQ7 | G9a H3K9 monomethylation, AlphaScreen, 2 h | Potency, µM (doses to about 102 µM), for the others: at the highest dose activity, negative = inhibition, most hits filed as inhibitors | 350,000 compounds, 8.8% hits | AID 504332; further: on the % scale 0 is the no-effect control and ±100 the full control effect; nearly all actives have a fitted effect of over 75% in size
#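 Methyltransferase reactions run at room temperature for 2 h (20 nM enzyme, 500 nM biotin-H3K9 peptide, 20 uM SAM) after a 15 min compound preincubation; product detected by AlphaScreen beads and anti-H3K9me1 antibody.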
# The depositor's hits bear a star; i = inactive; ? = inconclusive; / = no result shown; ! = repeats disagree; [ ] = remark or other dose. The list is not random: actives were taken first. Their share in the collection is about 9%. The call rests on the fitted dose curve; in most records, active means well fitted curve in the direction sought with a large enough effect; inconclusive means small, poorly fitted or top-dose-only effect, or another doubt; inactive means no such curve, though single readings can be large; an effect the other way counts as inactive or inconclusive. Potency means the concentration at half of the fitted maximal effect.
SMILES,PLK1 PBD inh,BAZ2B inh,HP1b binding inh,ALOX12 inh,JMJD2A Tudor,G9a block
Cc1ccc(NC(=O)c2ccccc2NC(=O)c2cccnc2)cc1,-7.8%,?,33.0%,?,-5.5%,10.9%
C/C(=N\NC(=O)c1nc2ccccn2c1C)c1ccc2c(c1)OCO2,-6.2%,-16.9%,24.9%,-18.7%,-5.7%,?
Cc1ccc(C(=O)NC(=S)Nc2ccc(Oc3ccc(Cl)cc3)cc2)cc1,-4.4%,-27.1%,3.0%,7.94µM*,-14.7%,-16.1%
O=C(O)c1ccc(NC(=S)NC(=O)c2ccc3ccccc3c2)cc1,?,8.0%,-1.6%,?,?,/
COc1ccc(-c2csc(Nc3ccc(C)cn3)n2)cc1,-15.5%,?,-13.3%,-19.9%,-28.9%,20µM*
COc1ccccc1/C=C1\SC(=O)N(CCC(=O)NCCCn2ccnc2)C1=O,-14.6%,?,25.6%,0.0%,-3.6%,/
CC(C)[C@H](NC(=O)OC(C)(C)C)c1cc(C(=O)N2CCOCC2)c(N)s1,?,/,/,-14.2%,/,/
O=S(c1ccccc1O)S(=O)c1ccccc1O (centres undefined),0.597µM*,/,3.55µM*,2.24µM*,0.794µM*,/
CC(C)c1ccc(C2NC(=O)NC3=C2CCc2ccccc23)cc1 (centres undefined),-19.5%,-6.8%,20.8%,?,-16.0%,31.6µM*
COCCOC(=O)C1=C(C)N(c2ccccc2)C(=O)NC1c1cccc([N+](=O)[O-])c1 (centres undefined),-2.7%,13.6%,9.6%,-20.6%,-6.3%,14.8%[59 µM]
Cn1cc(P(=S)(N2CCOCC2)N2CCOCC2)cc1P(=S)(N1CCOCC1)N1CCOCC1,?,-8.8%,2.7%,-26.3%,1.4%,44.7µM*
CCOC(=O)C1=C(CNCc2cccc(C)c2)NC(=O)NC1c1cc(C)ccc1C (centres undefined),/,/,/,2.6%,/,/
O=C(Cc1ccc(F)cc1)Nc1ccc(S(=O)(=O)N2CCCC2)cc1,-2.3%,6.6%,16.6%,-13.9%,-4.1%,50.1µM*
O=C(CNC(=O)Cc1cccc2ccccc12)NCc1ccc(F)cc1,-6.4%,-4.2%,26.1%,14.7%,-14.0%,5.2%[12.7 µM]
CCN1CCN(c2ccc(NC(=O)c3cccc(OCc4ccccc4)c3)cc2)CC1,-12.3%,-35.3%,5.3%,-21.6%,-28.5%,?
CCC(=O)Nc1nc2ccccc2n1CCN1CCOCC1,-1.3%,/,-9.7%,?,3.16µM*,?
CCOc1cc2[nH]c(=O)n(CCCCC(=O)N3CCN(c4ccc(OC)cc4)CC3)c(=O)c2cc1OCC,/,1.0%,21.8%,8.1%,-5.7%,-9.2%[59 µM]
Cc1cc(C)c2cc(C#N)c(NCCCNC(=O)c3cccnc3)nc2c1,2.4%,/,/,0.8%,/,/
COc1cccc(C(=O)Nc2nc(-c3ccncc3)cs2)c1,?,/,7.5%,0.0%,-15.9%,31.6µM*
O=C(O)c1cccnc1SC1CC(=O)N(c2ccccc2)C1=O (centres undefined),-18.9%,-26.8%,68.5%,-8.5%,-16.2%,56.2µM*
O=C(CN1CCN(C(c2ccccc2)c2ccccc2)CC1)N1CCOCC1,-4.0%,50.1µM*,17.9%,?,17.8µM*,8.91µM*
N#Cc1ccc(OCC(=O)Nc2ccncc2)cc1,-11.4%,-11.1%,35.0%,?,-2.4%,50.1µM*
Cc1ccc(NC(=O)c2cccnc2)cc1S(=O)(=O)N(C)C,-13.6%,-9.4%,11.7%,-5.7%,-10.7%,6.6%
c1ccc(CC[C@@H]2CC[C@@H](CCc3ccccc3)N2)cc1,2.1%,3.2%,53.3%,-3.2%,-12.9%,-23.9%[0.501 µM]
Cn1c(CNC(=O)c2ccccc2)nnc1SCC(=O)Nc1nccs1,3.36µM*,-12.0%,-11.7%,?,11.2µM*,-0.5%
SMILES,PLK1 PBD inh,BAZ2B inh,HP1b binding inh,ALOX12 inh,JMJD2A Tudor,G9a block
CCOC(=O)Cc1[nH]nc2c1C(c1ccsc1)C(C#N)=C(N)O2 (centres undefined),-29.3%,-4.1%,43.9%,-0.7%,-9.9%,5.1%
FC(F)(F)c1ccc(Cl)c(NC(=S)N/N=C/c2ccccc2C(F)(F)F)c1,-2.1%,5.7%,18.0%,19.4%,-12.3%,1.4%[59 µM]
N/C(COc1ccc2ccccc2c1)=N\O,/,/,/,2.3%,/,/
CCSC1=C(C#N)C(c2ccccc2Cl)C(C(=O)c2cccs2)C(O)(C(F)(F)F)N1 (centres undefined),-16.1%,-8.4%,44.9%,9.3%,-16.8%[57.1 µM],10µM*
O=C(NCC(=O)N1CCN(c2ccccn2)CC1)c1ccc(Br)o1,0.8%,-19.7%,38.5%,i,-4.8%,43.8%
Cc1cnc(C(=O)NCCc2c[nH]c3ccccc23)cn1,/,/,/,-18.0%,/,/
CC1Sc2ccc(C(=O)NCc3ccccn3)cc2NC1=O (centres undefined),16.8µM*,-16.5%,?,-22.9%,?,?
CCCc1[nH]nc2c1C(c1ccsc1)C(C#N)=C(N)O2 (centres undefined),?,?,33.3%,-23.0%,-8.3%,/
C=CCn1c(CNc2ccc(C)cc2)nnc1SCC(=O)N/N=C/c1ccc(O)cc1O,0.9%,?,12.0%,0.0%,-24.4%,55.4%[59 µM]
CCc1ccccc1NC(=O)c1ccc2c(O)c(S(=O)(=O)c3ccccc3)c(=O)[nH]c2c1,/,?,6.3%,?,79.4µM*,15.8µM*
CC(C)NC(=O)COC(=O)CNC(=O)c1cc(Cl)cc([N+](=O)[O-])c1,29.9µM*,-3.9%,-5.9%,-6.9%,-20.6%,14.0%[59 µM]
CCOc1ccc(NC(=S)N(CCN2CCOCC2)Cc2ccc3c(c2)CCCN3CC)cc1,-0.6%,11.2µM*,?,9.2%,35.5µM*,28.2µM*
COc1cccc(-c2nnc(SCC(=O)NC3CCCCC3)o2)c1,/,-5.8%,-13.3%,?,-15.4%,8.91µM*
O=C1CCN(N=Nc2cccc(Cl)c2)N1,/,?,/,/,/,0.794µM*
C(/C=C/c1ccco1)=N/N1CCN(c2ccccc2)CC1,-12.5%,28.2µM*,?,-23.5%,?,39.8µM*
O=C(Nc1cccc([N+](=O)[O-])c1)N1CCCc2ccccc21,-6.0%,-35.4%,20.1%,-13.4%,-27.6%,11.7%
